Measurements published in PubChem BioAssay AID493248 (Broad Institute, 2011).
About 1,400 (61%) of roughly 2,300 compounds were called active. Roughly 7% stayed inconclusive and do not appear here. The rule behind the calls is not given here. So high a share suggests a set chosen from earlier hits. A selection follows. Entries with a potency or affinity are not part of this list.

Each molecule was assayed against FAD-linked sulfhydryl oxidase ALR (Homo sapiens) (UniProt P55789) (assay: ALR-catalysed DTT oxidation blockers – biochemical, H2O2 detection, luminescence, cherry-pick, dose response (AID 493248)). Conditions: purified ALR, H2O2 HRP-luminol luminescence; at 10 µM (top of the series).
Sequence of FAD-linked sulfhydryl oxidase ALR (Homo sapiens) (P55789 whole entry, looked up): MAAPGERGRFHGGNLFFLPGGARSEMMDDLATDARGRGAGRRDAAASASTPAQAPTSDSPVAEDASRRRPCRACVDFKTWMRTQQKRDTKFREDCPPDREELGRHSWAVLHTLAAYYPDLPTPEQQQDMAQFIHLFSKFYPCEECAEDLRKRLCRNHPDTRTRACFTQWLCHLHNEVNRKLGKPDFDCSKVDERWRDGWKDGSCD

SMILES	activity change, negative = inhibition [%]
O=C(Nc1ccc(O)cc1)c1cc2n(n1)C(C(F)(F)F)CC(c1ccco1)N2 (centres undefined)	-82.6
c1ccc2c(-c3csc(-c4ccncc4)n3)c[nH]c2c1	-10.2
CCCCCCC(=O)N/N=C/c1ccco1	-28.6
COc1cc(C=NNC(=O)c2ccc(NS(=O)(=O)c3cccs3)cc2)cc(Br)c1O	165
COc1nc(-c2ccccc2Cl)ccc1C#N	-32.6
Cc1ccc2cn[nH]c2c1N	-36.2
O=S(=O)(Nc1ccccc1O)c1ccc(Cl)nc1	-36.8
COc1ccc(N2C(=O)CC(NNc3ncc(Cl)cc3Cl)C2=O)cc1 (centres undefined)	-50.3
CC1=NN(C(=O)c2ccc(Br)cc2)C(O)(c2ccccc2)C1 (centres undefined)	286
O=C(NCc1ccc2c(c1)OCO2)C1CC(=O)N(c2ccc(O)cc2)C1 (centres undefined)	-108
Cc1noc(C)c1S(=O)(=O)N(CC(=O)NCc1ccc2c(c1)OCO2)c1ccc(C(C)C)cc1	1.03
O=c1[nH]n(-c2ccc(Cl)cc2)c2ncccc12	291
O=C(CCCC(=O)c1ccccc1)Nc1ccc(O)cc1	182
S=c1[nH]nc(Cc2noc3ccccc23)n1-c1ccc(Cl)cc1	-49.3
COc1ccc(OC)c(/C(C)=N/Nc2ccc(C(=O)O)cc2)c1	-31.7
COc1ccc(CNc2nc3ccccc3n2CCN2CCCCC2)cc1	35.3
Brc1c(CSc2nnc(-c3ccco3)o2)nc2ccccn12	-95.5
O=C(O)c1ccc(N(c2ccccc2)c2ccccc2)cc1	-77.1
CCN(c1ccc(C)c(C)c1)S(=O)(=O)c1ccc2c(c1)CCN2C(=O)CCC(=O)O	-9.61
CCc1c(C)[nH]n(-c2ccc(Oc3ccccc3)c(S(=O)(=O)O)c2)c1=O	-7.16
Cc1cc(-c2n[nH]c(=S)o2)c(C)n1-c1ccccc1	19.3
COc1ccc(-c2csc(N(CCCN(C)C)C(=O)c3ccc(F)cc3)n2)cc1	-32.9
CCCS(=O)(=O)N1CCN=C1SCc1ccc(F)cc1	-0.819
CS(=O)(=O)N1CCN=C1SCc1cccc(F)c1	-0.153

SMILES	activity change, negative = inhibition [%]
S=c1[nH]nc(-c2c[nH]c3ccccc23)o1	-89
CCn1c(-c2cc(OC)c(OC)c(OC)c2)n[nH]c1=S	-1.45
CCCCCCCCN1[C@@H](CC(=O)O)c2ccc(C(F)(F)F)cc2S1(=O)=O	-22.2
COc1cccc2c3c(c(=O)[nH]c12)CCC(C)(C)O3	-20.3
CCn1c(SCc2nc3sc(C(=O)O)c(C)c3c(=O)[nH]2)nc2ccccc21	-10.8
Cc1ccsc1C=Nc1ccc(O)cc1	-98
Nc1ccc(Oc2cc(N)cc(Oc3ccccc3)c2)cc1	29.7
Cc1cccc(Oc2ccc(N)cc2)c1	-1.09
CNc1nn(-c2cccc(Cl)c2)nc1N	-9.08
c1ccc(-c2cnc(CN3CCN(c4ccccc4)CC3)o2)cc1	-44.8
COc1cccc(/C=N/n2c(-c3n[nH]c4c3CCC4)n[nH]c2=S)c1O	-33.1
CCCC(C)NC(=O)Cc1ccc(Br)cc1 (centres undefined)	60.9
CCCN1CCC(=O)N([C@H](CSc2ccc(OC)cc2)c2ccccc2)CC1	1.83
O=S1(=O)N=C(Nc2ccc(O)cc2)c2ccccc21	176
Cc1ccc(-c2c(C(=O)O)c(C(=O)O)c3n2CSC3)cc1	-43.7
Cc1n[nH]c(=S)n1/N=C/c1ccccc1	-93.3
S=c1[nH]nc(-c2ccco2)n1/N=C/c1ccccc1	0.752
Cc1cc(C(=O)NC2CCCc3c2cnn3-c2ccc(C)c(C)c2)no1 (centres undefined)	-8.68
O=c1[nH]c(/C=C\c2ccccc2F)nc(O)c1[N+](=O)[O-]	-17.7
O=C(CNS(=O)(=O)c1ccccc1)N/N=C/c1ccc(O)cc1	-113
Cc1nc2cccc(C(=O)Oc3ccc([N+](=O)[O-])cc3)c2o1	-34.6
CC1CC(C)CN(C(=O)c2ccc(-c3ccc([N+](=O)[O-])cc3)o2)C1 (centres undefined)	-37.5
O=C(NCc1cccs1)C1CCN(S(=O)(=O)c2cccc3cccnc23)CC1	3.4
CCCCN(CCCC)c1ccc(C(=O)c2ccccc2C(=O)O)c(O)c1	-56.2

SMILES	activity change, negative = inhibition [%]
CCN(CCNC(=O)CN(C)S(=O)(=O)c1cccc2nsnc12)c1ccccc1	-59.9
CC/C(=N\NC(=O)CCC(=O)NCc1ccccc1)c1ccc(O)cc1	-98.7
Cc1ccc(N=c2oc3cc(O)ccc3cc2C(N)=O)cc1	-84.9
Cc1nn(C)c(C)c1Sc1ccccc1N	-14.3
Cc1nc(N2CCN(c3ccccc3)CC2)[nH]c(=O)c1C	-42.3
Nc1ccc2oc(=O)c(-c3ccccc3)cc2c1	-86.7
Cc1ccc(N2CCN(C(=O)N3CCCC3)CC2)cc1C	-10.1
Cn1ccnc1SCc1cccc([N+](=O)[O-])c1	7.58
COc1cccc(CNc2nc3ccccc3n2CCN2CCCCC2)c1OC	-11.4
COc1cc(/C=C2\SC(=S)N(NC(C)=O)C2=O)ccc1OC(=O)c1ccco1	-26.5
CSc1cccc(NC(=O)c2ccco2)c1	-98.6
COc1ccc(S(=O)(=O)N2Cc3ccccc3CC2C(=O)Nc2ccc(O)cc2)cc1OC (centres undefined)	349
Cc1cc(NC(=O)c2ccco2)sc1C	-98.7
COc1ccc(SCCc2ccncc2)cc1	-20.1
O=C(C1CCC1)N1CCN(c2ccc(Cl)cc2)CC1	-43.9
CCCC(=O)N1c2ccc(-c3csc(N)n3)cc2CC1C (centres undefined)	-16.4
Cc1cc(N/N=C/c2ccco2)c2ccccc2n1	-3.59
Cc1cc(N/N=C/c2ccccc2F)c2ccccc2n1	-22.6
CC(=O)N1CCN=C1SCc1ccc(Cl)cc1	-8.99
O=C(Cn1cnc2ccccc21)N/N=C/c1ccccn1	0.505
S=c1[nH]ncn1/N=C/c1ccccc1	-73
COc1ccc(NC(=O)Nc2ccc3nccnc3c2)cc1	105
Cc1ccc(N(C(=O)c2ccc(Br)o2)C2C=CS(=O)(=O)C2)cc1 (centres undefined)	-13.3
Cc1oc(C(=O)Nc2ccc(C(=O)O)cc2)cc1COc1ccccc1	-25.3

SMILES	activity change, negative = inhibition [%]
CC1=C(C)CS(=O)N(S(=O)(=O)c2ccccc2)C1 (centres undefined)	-41.8
O=C(Cc1c(C(=O)O)[nH]c2ccccc12)NCCN1CCN(c2cccc(Cl)c2)CC1	-54.4
O=C(NCCN1CCN(c2ccccc2)CC1)c1cccc(Cl)c1	-76.5
CC(C)CN(CC(C)C)c1nnc(N)s1	16.8
O=C(Nc1nc2ccc(S(=O)(=O)N3CCCCC3)cc2s1)c1ccncc1	-6.5
Cc1cccc(-c2n[nH]c(=S)n2/N=C/C=C/c2ccco2)c1	-98
COc1c(/C=N/Nc2ccc(C(=O)O)cc2)c(CCN(C)C(C)=O)cc2c1OCO2	-95.6
CC1CN(c2ccccc2)NC1=O (centres undefined)	23.1
O=C(NCc1cccs1)c1nc2c(nnn2Cc2ccccc2Cl)c(=O)[nH]1	-7.82
Cc1ccc(N=Nc2c(N)[nH]n3c(=O)cc(C)nc23)cc1	-55.4
COc1cc(OC)cc(-c2cn[nH]c2N)c1	-60.4
Cc1n[nH]c(C)c1Sc1ccccc1N	54.6
Cc1nc(NS(=O)(=O)c2ccccc2C)c2c3c(sc2n1)CCC3	-0.709
CC1CCc2c(sc(NC(=O)c3ccccc3C(=O)O)c2C#N)C1 (centres undefined)	-85.9
CCCCNc1cc(NC(C)=O)cc2cc(OC)c(OC)cc12	-66.6
COc1cccc(NC(=O)c2cc(OC)c(OC)c(OC)c2Br)c1	4.6
O=S(=O)(Nc1ncnc2sc3c(c12)CCC3)c1cc(F)ccc1F	5.9
CCC1(C)OC(=O)NN(c2ccc(C)cc2)C1(C)O (centres undefined)	-35.5
COc1ccc(-c2cc(C(=O)NN)[nH]n2)cc1OC	-15.4
Cc1ccc(O)c(-c2cc(C(=O)NCc3ccncc3)[nH]n2)c1	-50.3
Cn1nnc2c[n+](CC(=O)c3ccc(Cl)cc3)cc(Br)c21	-31
O=C(Nc1ccccc1F)c1ccc(Cn2cc(Cl)cn2)cc1	-100
Cc1cccc(-n2c(-c3ccncc3)n[nH]c2=S)c1	-2.76
COc1ccc(-c2n[nH]c(=S)n2-c2ccc(C)cc2)cc1OC	3.4

SMILES	activity change, negative = inhibition [%]
Cc1cc(-c2n[nH]c(=S)n2-c2ccc(C)c(C)c2)no1	-43
Cc1ccc(-n2c([C@@H]3C[C@H]3c3ccccc3)n[nH]c2=S)cc1	-34.6
O=C(Cn1cc(C(F)(F)F)ccc1=O)N/N=C/c1ccc(O)cc1	174
COc1cc(/C=N/Nc2ccc(C(F)(F)F)cn2)ccc1O	-15
COC(=O)Cc1c(C)c2ccc(OC(=O)c3ccccc3)cc2oc1=O	31.5
CCCN(Cc1ccc(N(CC)CC)cc1)CC1CC1	-0.019
CN(CC(=O)NC1CCCCC1)S(=O)(=O)c1cccc2cccnc12	5.38
O=C(Cc1ccccc1)Nc1ccc(C(=O)Nc2ccccc2C(=O)O)cc1	5.48
O=S(=O)(NCCCN1CCN(c2ccccc2F)CC1)c1cccc2cccnc12	20.3
O=C(O)c1cccc(NC(=O)c2cccc(S(=O)(=O)Nc3cccc([N+](=O)[O-])c3)c2)c1	-2.25
CNCc1ccccc1Sc1ccc(O)c(O)c1	-78.5
CC(=O)c1c(C)oc(C)c1CSCc1ccc(C(=O)O)o1	16.7
CC(C)NC(=O)c1ccc(CSCc2ccccc2Cl)o1	-4.45
Cc1cc(-c2ccccc2)nc2cc(C(=O)NCc3ccco3)nn12	-17.4
CS(=O)(=O)c1nsc2nc(=O)c(/C=C3\C=Nc4ccccc43)c(N)n12	-69.9
CCCc1nn2c(N)c(/C=C3\C=Nc4ccccc43)c(=O)nc2s1	-38
CCC(=O)Nc1ccc(C(=O)NCCCn2ccnc2)cc1	87.5
CCCC(=O)NC(c1ccc(N(C)C)cc1)c1ccc2cccnc2c1O (centres undefined)	268
CC1=Nc2cccc3cccc(c23)N1C	-10.4
Cc1nc(-c2cccc(N)c2)cs1	-3.17
O=S(=O)(c1ccc(Cl)nc1)N1CCC(Cc2ccccc2)CC1	-5.04
CO/N=C/NC(=O)c1ccc([N+](=O)[O-])c(CS(=O)(=O)c2ccc(Cl)cc2)c1	7.26
Cc1nc([N+](=O)[O-])c(Br)n1CC(=O)c1ccc(Cl)cc1	-18.7
